Measured values taken from PubChem BioAssay (Tox21).
Records with an inconclusive call do not appear. A call without a number means that no potency is given here. The source made the active and inactive calls. Unless noted, the call rests on the fitted dose curve; in most records, active means well fitted curve in the direction sought with a large enough effect in the repeat runs; inconclusive means weak or mixed curves; inactive means no such curve, though single readings can be large; an effect the other way counts as inactive or inconclusive.

How the values were obtained:
[1] = qHTS assay to identify small molecule agonists of the RXR signaling pathway - cell viability counter screen (AID 1159529); further: nearly all actives have a fitted effect of over 50% in size; further: potency means the concentration at half of the fitted maximal effect
Summary of the method: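 RXR-alpha-UAS-bla HEK 293T cells in medium with 2% charcoal-stripped FBS were preincubated 5 hr, then exposed to compounds for 16 hr at 37 C. Viability was read as CellTiter-Glo luminescence after 30 min at room temperature.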

[2] = qHTS assay to identify small molecule antagonists of the retinoid acid receptor (RAR) signaling pathway - cell viability counter screen (AID 1159551); further: nearly all actives have a fitted effect of over 35% in size
Summary of the method: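 Seed C3RL4 cells; next day add compound, then retinol to 1 uM final; incubate 6 h at 37 C; add CellTiter-Glo; read luminescence after 30 min at RT.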

[3] = qHTS assay to identify small molecule antagonists of the retinoic acid receptor (RAR) signaling pathway (AID 1159552; further: nearly all actives have a fitted effect of over 50% in size; further: potency means the concentration at half of the fitted maximal effect)
Summary of the method: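 RARE-luc C3RL4 cells; cpds + 1 uM (final) retinol, 6 hr, 37 C/5% CO2; luciferase reagent, 30 min RT, luminescence readout. Inhibitors of retinol-driven signal scored.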

[4] = qHTS assay to identify small molecule antagonists of the estrogen related receptor (ERR) signaling pathway from Tox21 library - cell viability counter screen (AID 1224834); further: nearly all actives have a fitted effect of over 30% in size
Summary of the method: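 CellTiter-Fluor fluorescence measured; ERR cells; 17.5 h compound incubation at 37 C; 30 min reagent step.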

[5] = qHTS assay to identify small molecule agonists of the constitutive androstane receptor (CAR) signaling pathway - cell viability counter screen (AID 1224836); further: series mostly up to about 92 µM; nearly all actives have a fitted effect of over 45% in size
Summary of the method: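 HepG2 cells stably carrying hCAR and a CYP2B6-2.2kb reporter were plated 4 h, then given compounds at 15 concentrations plus PK11195 (final 0.75 uM). After 23 h at 37 C, viability was read by CellTiter-Fluor fluorescence.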

[6] = biological target: Nuclear receptor subfamily 1 group I member 3 (Homo sapiens) (UniProt Q14994); assay: qHTS assay to identify small molecule antagonists of the constitutive androstane receptor (CAR) signaling pathway (AID 1224838); further: nearly all actives have a fitted effect of over 40% in size
Summary of the method: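 Reporter luminescence was quantified after 24 h exposure of hCAR/CYP2B6-2.2kb double-stable HepG2 cells to compounds at 15 concentrations in the presence of 50 nM CITCO final.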

[7] = biological target: Nuclear receptor subfamily 1 group I member 3 (Homo sapiens) (UniProt Q14994); assay: qHTS assay to identify small molecule agonists of the constitutive androstane receptor (CAR) signaling pathway (AID 1224839); further: nearly all actives have a fitted effect of over 15% in size; further: potency means the concentration at half of the fitted maximal effect
Summary of the method: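 HepG2 cells stably expressing hCAR and a CYP2B6-2.2kb luciferase reporter were treated with compounds at 15 concentrations plus 0.75 uM PK11195 (final) for 24 h at 37 C; luminescence was read after ONE-Glo addition.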

[8] = qHTS assay to identify small molecule antagonists of the estrogen related receptor signaling pathway with the pleiotropic PPARgamma coactivator (PGC) from Tox21 10K library - cell viability counter screen (AID 1224840; active means well fitted cell-killing curve with a large enough effect in the repeat runs, not every such curve was filed as active; further: nearly all actives have a fitted effect of over 40% in size)
Summary of the method: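 Here the PGC/ERR cells serve as a cytotoxicity control: they are exposed to compounds for 17.5 hours at 37 C, and live-cell signal is quantified using CellTiter-Fluor fluorescence.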

[9] = biological target: Luciferin 4-monooxygenase (Photinus pyralis) (UniProt P08659); assay: qHTS assay to identify small molecule inhibitors of firefly luciferase (AID 1224835); further: nearly all actives have a fitted effect of over 25% in size; further: potency means the concentration at half of the fitted maximal effect
Summary of the method: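 Inhibition of purified Photinus luciferase is measured by luminescence. Substrate levels (D-luciferin, ATP) sit at their KM values. Each compound is tested in a concentration series.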

[10] = qHTS assay to identify small molecule antagonists of the constitutive androstane receptor (CAR) signaling pathway - cell viability counter screen (AID 1224837); further: series mostly up to about 92 µM; nearly all actives have a fitted effect of over 45% in size
Summary of the method: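 Using CellTiter-Fluor, viability is scored in HepG2 cells stably carrying hCAR and a 2.2kb CYP2B6 reporter after 23 hr compound exposure across 15 concentrations, with CITCO present at 50 nM.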

[11] = qHTS assay to identify small molecule antagonists of the estrogen related receptor signaling pathway with the pleiotropic PPARgamma coactivator (PGC) from Tox21 10K library (AID 1224841; call rule not given here; further: series mostly up to about 92 µM; actives are mostly falling curves and most rising ones were filed inactive; nearly all actives have a fitted effect of over 50% in size)
Summary of the method: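 Each well held 2,000 PGC/ERR cells, pre-incubated six hours (37 C, 5% CO2). Test substances in DMSO were added by pin tool and left for 18 h at 37 C before luciferase detection by One-Glo.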

[12] = qHTS assay to identify small molecule agonists of the retinoic acid receptor (RAR) signaling pathway (AID 1159553); further: potency means the concentration at half of the fitted maximal effect
Summary of the method: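 Activation of retinol signaling was monitored via a RARE luciferase reporter in C3RL4 cells. After 6 hr compound treatment at 37 C, detection reagent was added for 30 min at room temperature before luminescence reading.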

[13] = qHTS assay to identify small molecule antagonists of the estrogen related receptor (ERR) signaling pathway - cell viability counter screen (AID 1224818);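 further: series mostly up to about 46 µM; viability measured after 17.5 h of compound exposure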
Summary of the method: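 In the same ERR cell assay, compound-treated wells (17.5 h, 37 C) were multiplexed with a fluorogenic viability reagent, CellTiter-Fluor, read after 30 min to flag cytotoxic substances.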

[14] = qHTS assay to identify small molecule antagonists of the estrogen related receptor (ERR) signaling pathway (AID 1224819;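 further: luminescence from an ERR-driven luciferase reporter measured with One-Glo reagent; series mostly up to about 46 µM; nearly all actives have a fitted effect of over 50% in size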)
Summary of the method: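 qHTS in ERR cells, 2,000/well, 1536 format. Cpd (DMSO) added after 6 h settle, 18 h 37 C. One-Glo luminescence, 30 min RT.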

[15] = qHTS assay to identify small molecule agonists of the estrogen related receptor (ERR) signaling pathway (AID 1224820)
Summary of the method: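 Cells: ERR line from NTP, 2,000/well. Pre-incubation 6 h, 37 C/5% CO2. Compound (DMSO) pin transfer, 18 h 37 C. One-Glo, 30 min RT, luminescence.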

[16] = test system: estrogen-related receptor alpha (ERRalpha) with PGC-1alpha coactivator, human; assay: qHTS assay to identify small molecule antagonists of the estrogen related receptor signaling pathway with the pleiotropic PPARgamma coactivator (PGC) (AID 1224821; calls by dose curve)
Summary of the method: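 Luminescent read-out (One-Glo, 30 min at room temperature) following 18 h treatment of PGC/ERR cells at 37 C with compounds delivered in DMSO. Cells had settled 6 h at 37 C/5% CO2 before dosing.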

[17] = qHTS assay to identify small molecule antagonists of the estrogen related receptor signaling pathway with the pleiotropic PPARgamma coactivator (PGC) cell viability counter screen (AID 1224822; further: series mostly up to about 46 µM)
Summary of the method: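 Compounds in DMSO, with positive and negative controls, were applied to PGC/ERR cells (2,000/well) and left 17.5 h at 37 C before CellTiter-Fluor detection.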

[18] = qHTS assay to identify small molecule agonists of the estrogen related receptor signaling pathway with the pleiotropic PPARgamma coactivator (PGC) (AID 1224823); further: potency means the concentration at half of the fitted maximal effect
Summary of the method: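 Steps: plate PGC/ERR cells at 2,000 cells/well; incubate 6 h, 37 C/5% CO2; pin-transfer compounds (DMSO); incubate 18 h, 37 C; add One-Glo; 30 min RT; read luminescence.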

[19] = qHTS assay to identify small molecule agonists of the estrogen related receptor signaling pathway with the pleiotropic PPARgamma coactivator (PGC) from Tox21 10K library (AID 1224842); further: nearly all actives have a fitted effect of over 15% in size; further: potency means the concentration at half of the fitted maximal effect
Summary of the method: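 Luminescence from One-Glo (30 min, room temperature) measured after PGC/ERR cells had 18 h at 37 C with pinned compound (23 nL in DMSO). Cells had been seeded at 2,000 per well and pre-incubated 6 h.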

Chain of Luciferin 4-monooxygenase (Photinus pyralis) (P08659 whole entry, looked up): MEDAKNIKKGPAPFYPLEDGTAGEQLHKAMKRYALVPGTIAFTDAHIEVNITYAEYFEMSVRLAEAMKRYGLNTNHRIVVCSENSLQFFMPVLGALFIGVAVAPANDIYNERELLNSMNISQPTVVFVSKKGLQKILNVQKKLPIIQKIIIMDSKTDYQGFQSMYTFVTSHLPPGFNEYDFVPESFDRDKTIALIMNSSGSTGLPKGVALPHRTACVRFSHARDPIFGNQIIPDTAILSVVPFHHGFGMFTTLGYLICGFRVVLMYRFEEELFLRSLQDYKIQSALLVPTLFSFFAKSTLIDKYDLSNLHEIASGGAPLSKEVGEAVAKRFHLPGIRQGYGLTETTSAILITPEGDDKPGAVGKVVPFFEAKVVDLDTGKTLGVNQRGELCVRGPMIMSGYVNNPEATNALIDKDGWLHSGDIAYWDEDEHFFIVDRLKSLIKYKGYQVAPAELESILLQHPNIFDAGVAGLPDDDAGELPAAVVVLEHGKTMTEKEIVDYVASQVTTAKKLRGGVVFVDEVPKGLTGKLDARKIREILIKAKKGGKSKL
Chain of Nuclear receptor subfamily 1 group I member 3 (Homo sapiens) (Q14994 whole entry, looked up): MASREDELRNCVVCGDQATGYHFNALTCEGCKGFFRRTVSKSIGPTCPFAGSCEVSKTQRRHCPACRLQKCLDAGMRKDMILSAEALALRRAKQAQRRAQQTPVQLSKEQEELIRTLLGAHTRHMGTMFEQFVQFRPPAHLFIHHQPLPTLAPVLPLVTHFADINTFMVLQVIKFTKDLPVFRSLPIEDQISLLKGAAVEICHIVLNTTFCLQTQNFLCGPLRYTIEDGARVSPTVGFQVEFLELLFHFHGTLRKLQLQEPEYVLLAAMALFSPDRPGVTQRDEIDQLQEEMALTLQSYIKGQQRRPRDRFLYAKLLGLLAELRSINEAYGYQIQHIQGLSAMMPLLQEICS

SMILES	Potency [1]	Potency [2]	Potency [3]	Potency [4]	Potency [5]	Potency [6]	Potency [7]	Potency [8]	Potency [9]	Potency [10]	Potency [11]	Potency [12]	outcome [13]	Potency [14]	outcome [15]	Potency [16]	outcome [17]	Potency [18]	Potency [19]
OCC1CC=CCC1 (stereo not drawn)	inactive	inactive	inactive	inactive	inactive	inactive	inactive	inactive											
O=C(O)c1ccc(CO)o1	inactive	inactive	inactive	inactive	inactive	inactive	inactive	inactive	inactive										
Cc1ccc(/C=N/n2c(-c3ccccc3)csc2=S)cc1	inactive	inactive	inactive	inactive	inactive	inactive	29.8 µM (active)	inactive	inactive	inactive	inactive								
Cc1nccn1-c1ccc(Sc2cccc(C3(C(N)=O)CCOCC3)c2)cc1	inactive	inactive	9.69 µM (active)			inactive	9.69 µM (active)	inactive	inactive										
O=C(NCCCN1CCOCC1)c1ccc(Cl)cc1	inactive	inactive	inactive	inactive	inactive	inactive		inactive	inactive	inactive	inactive								
CCCCCCCCCCCC[N+](C)(C)CC(=O)[O-]	24.5 µM (active)	inactive	inactive	inactive	inactive	inactive	inactive	inactive		inactive									
CCCCN(CCCC)C(=S)SSC(=S)N(CCCC)CCCC	48.5 µM (active)	inactive	inactive					inactive		inactive		1.52 µM (active)							
CC(C)c1nnc2ccc(-c3ocnc3-c3cc(F)ccc3F)cn12	inactive	inactive	27.3 µM (active)	inactive	inactive	inactive		inactive	inactive	inactive		inactive							
COC(=O)Nc1nc2ccc(C(=O)c3cccs3)cc2[nH]1	inactive	inactive	inactive			inactive		inactive	15.5 µM (active)		inactive		inactive	inactive	inactive	inactive	inactive	1.96 µM (active)	3.35 µM (active)
ON(Cc1ccccc1)Cc1ccccc1	inactive	inactive	inactive	inactive	inactive	inactive		inactive	inactive	inactive		inactive							
CCCCCCCCCCOS(=O)(=O)O	inactive	inactive	inactive	inactive	inactive	inactive	inactive	inactive		inactive		inactive							
Cc1ccnc2ccccc12	inactive	inactive	inactive	inactive		inactive	inactive	inactive	inactive	inactive									
CCCOc1ccc(S(=O)(=O)N2CCN(CC)CC2)cc1-c1nc2c(CC)n(Cc3ccccn3)nc2c(=O)[nH]1	inactive	inactive	inactive	inactive	inactive	inactive		inactive	inactive	inactive	inactive	inactive							inactive
O=C(O)Cc1ccc(-c2ccccc2)cc1	inactive	inactive	inactive	inactive	inactive	inactive	inactive	inactive	inactive	inactive	inactive								inactive
Nc1c(I)cc(I)c(C(=O)N(CCC(=O)O)c2ccccc2)c1I	inactive	inactive	inactive	inactive	inactive	inactive	inactive	inactive	inactive			inactive							
COc1ccc(C(=O)c2cccc(O)c2)c(OC)c1	inactive	inactive	inactive	inactive		inactive	inactive	inactive	inactive	inactive		inactive							
Cc1cc(O)c2c(O)c3c(O)cccc3cc2c1	inactive	inactive	inactive		inactive	inactive	29.8 µM (active)	inactive	inactive	inactive		inactive							inactive
